Screens as filed in PubChem BioAssay.
The list is not random: actives were taken first. Their share in the collection is about 2.6%.
PABP1 MLLE inh: inhibitors of PABP1 MLLE–PAM2 peptide binding, primary screen, biochemical, fluorescence polarization, FITC-PAM2, GST-MLLE | inhibition, % at 20 µM | actives 0.36% (n = 360,000) | Polyadenylate-binding protein 1 (Homo sapiens), P11940 | AID 588489, 2011; in the data active = inhibition above about 35%, passing the limit was not always enough
PABP FP inh: PABP poly(A) RNA binding inhibitors, primary screen, biochemical, fluorescence polarization, uHTS; actives 1% (n = 290,000); calls only at 35 µM; Polyadenylate-binding protein 1 (Homo sapiens), P11940;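 also: calls also rest on retests at 20 µM and on dose response follow-up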
A3G deaminase: APOBEC3G DNA deaminase inhibitors, primary screen, biochemical, fluorescence, single-stranded DNA substrate, uHTS | inhibition, % at 20 µM | recombinant A3G, ssDNA deamination FAM/TAMRA fluorescence | DNA dC->dU-editing enzyme APOBEC-3G (Homo sapiens), Q9HC16 | actives 0.28% (n = 330,000);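 active = inhibition of at least 40% at 20 µM, with no more than 30% in the related APOBEC3A deaminase screen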
PHOSPHO1 inh: PubChem AID 1565; Phosphoethanolamine/phosphocholine phosphatase (Homo sapiens), Q8TCT1; recombinant PHOSPHO1, absorbance phosphatase assay; inhibition, % at 13.3 µM; actives 1.1% (n = 290,000); in the data active = inhibition above about 60%
Target sequence (Q8TCT1 whole entry, looked up): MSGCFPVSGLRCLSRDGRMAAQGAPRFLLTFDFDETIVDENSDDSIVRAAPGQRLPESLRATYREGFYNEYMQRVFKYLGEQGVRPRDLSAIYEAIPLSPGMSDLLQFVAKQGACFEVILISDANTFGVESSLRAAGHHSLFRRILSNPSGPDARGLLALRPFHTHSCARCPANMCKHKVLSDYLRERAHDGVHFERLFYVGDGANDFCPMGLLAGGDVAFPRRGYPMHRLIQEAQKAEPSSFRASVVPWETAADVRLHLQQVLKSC
eIF4H FP inh: human eIF4H binding inhibitors, primary screen, translation initiation inhibitor project, biochemical, uHTS, fluorescence polarization | eIF4H fluorescence polarization binding assay | inhibition, % at 35 µM | actives 0.94% (n = 290,000) | AID 2012, 2009;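 also: calls also rest on retests at 20 µM and on dose response follow-up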
APOBEC3A inh: APOBEC3A ssDNA deaminase inhibitors, primary screen, selectivity assay for APOBEC3G inhibitor project, biochemical, FAM/TAMRA oligo cleavage fluorescence | DNA dC->dU-editing enzyme APOBEC-3A (Homo sapiens), P31941 | inhibition, % at 20 µM | recombinant A3A, FAM/TAMRA ssDNA deamination fluorescence | actives 0.41% (n = 330,000);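 active = at least 40% inhibition at 20 µM here, with at most 30% in a related deaminase screen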
Target sequence (P31941 whole entry, looked up): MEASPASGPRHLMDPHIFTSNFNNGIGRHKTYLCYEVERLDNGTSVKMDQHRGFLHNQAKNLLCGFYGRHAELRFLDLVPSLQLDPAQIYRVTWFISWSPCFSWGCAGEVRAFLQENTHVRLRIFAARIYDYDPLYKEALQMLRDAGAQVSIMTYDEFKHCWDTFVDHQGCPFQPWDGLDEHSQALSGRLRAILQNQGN
Of the large screens only hits and unclear results are named; the others gave an inactive call. Unless noted, no rule for the calls is given here.

Cc1c(Cl)c(-c2n[nH]c(=S)n2Cc2ccco2)nn1C	PHOSPHO1 inh 80
O=C(NC1CCCCCC1)c1cc(=O)[nH]c2ccc(S(=O)(=O)N3CCOCC3)cc12	none
Cc1ccc(C)c(-n2c(-c3csc(C)c3)n[nH]c2=S)c1	PHOSPHO1 inh 97
CC(C)c1ccc(O)c(NC(=S)NC(=O)CCc2ccccc2)c1	PABP1 MLLE inh 43
O=C(O)/C=C/C(=O)Nc1ccc(Cl)c(C(=O)O)c1	none
CS(=O)(=O)c1ccc2nc(NC3(C(F)(F)F)N=C4SCCN4C3=O)sc2c1 (centres undefined)	PABP1 MLLE inh 41.5
O=C(O)CC(c1ccccc1)N1C(=O)c2cccc([N+](=O)[O-])c2C1=O (centres undefined)	none
Cc1cc2cc(CNC(=O)c3ccc(Br)o3)ccc2n1C	PABP1 MLLE inh 62
COc1ccc(N=C2S/C(=C\c3ccc(OCC(=O)O)cc3)C(=O)N2CCc2c[nH]c3ccccc23)cc1	PABP FP inh active
COc1ccc(C(=O)OCC(=O)Nc2ccc(F)cc2F)cc1OC	none
CC1=C(C(=O)OC(C)C)C(c2coc3ccccc3c2=O)C2=C(CCCC2=O)N1 (centres undefined)	none
Cc1[nH]n(-c2ccccc2)c(=O)c1C=NCc1ccco1	none (no result: PABP1 MLLE inh)
Cc1ccc(C(=O)CCC(=O)Nc2cc(C)ccn2)cc1	none (no result: PABP FP inh, PHOSPHO1 inh, eIF4H FP inh)
O=C(CNC(=O)c1ccccc1F)OCc1nc2ccccc2s1	none
O=S(=O)(c1ccc(N=C2NN=C(c3cc(F)ccc3F)CS2)cc1)N1CCOCC1	none
CC[C@H](C)C(N)c1cn(C(CCCN=C(N)N)C(=O)N2CCNCC2)nn1 (some centres undefined)	none (no result: PABP FP inh, PHOSPHO1 inh, eIF4H FP inh)
O=C(N1CCCCCC1)N1CCN(S(=O)(=O)c2cccc([N+](=O)[O-])c2)CC1	none
COc1cc(/C=C2/SC(=Nc3ccc(O)cc3)NC2=O)cc(OC)c1O	none
COc1ccc(OC)c(S(=O)(=O)N2CCCCC2C(=O)N2CCN(c3ccccn3)CC2)c1 (centres undefined)	PABP1 MLLE inh 38.3
CC(=O)Nc1ccc(C2=NNC(=Nc3ccc(S(=O)(=O)N4CCOCC4)cc3)SC2)cc1	PHOSPHO1 inh 65
CCOC(=O)CCC(=O)N1CCNC(=O)C1	none
CC(C)(C)C1=Nn2c(nnc2-c2ccccn2)SC1	PHOSPHO1 inh 63
COc1cc(/C=N/NC(=O)C(=O)NCc2ccco2)cc(Cl)c1O	PABP FP inh active, eIF4H FP inh inconclusive
Cc1cc(C(=O)Nn2c(-c3ccncc3)nc3ccccc3c2=O)ccc1[N+](=O)[O-]	none
Cc1c(C)n(C(=O)CSc2nc3ccccc3[nH]2)c2ccccc12	PABP FP inh active, eIF4H FP inh 67.7
C=CCN(c1ccc(Cl)cc1)S(=O)(=O)c1cccc(C(=O)O)c1	none
CNC(=O)C[C@H]1C(=O)N(c2ccc(Br)cc2)C[C@@H]1CSC	none (no result: PABP FP inh, A3G deaminase, PHOSPHO1 inh, eIF4H FP inh, APOBEC3A inh)
CCOc1ccc(NC(=S)NC(=O)c2cccnc2)c([N+](=O)[O-])c1	PABP1 MLLE inh 43.6
Cc1ccc(S(=O)(=O)/N=C2/C=C(Sc3ncn[nH]3)C(=O)c3ccccc32)c(C)c1	PHOSPHO1 inh 76 (no result: PABP1 MLLE inh, A3G deaminase, APOBEC3A inh)
COc1cc(NC(=O)c2ccc(-c3cccc(F)c3)o2)ccc1NC(=O)c1ccccc1Cl	none (no result: PABP FP inh, PHOSPHO1 inh, eIF4H FP inh)
Cc1ccc(CNc2nc3cc(-c4ccccc4)sc3c(=O)n2C)c(C)c1	none (no result: PABP FP inh, A3G deaminase, PHOSPHO1 inh, eIF4H FP inh, APOBEC3A inh)
CCCCOc1ccc(Cc2n[nH]c(=S)n2N)cc1	PHOSPHO1 inh 78.9
O=C(Cc1ccc(S(=O)(=O)N2CCOCC2)s1)N1CCN(S(=O)(=O)c2ccccc2[N+](=O)[O-])CC1	none (no result: PABP FP inh, A3G deaminase, PHOSPHO1 inh, eIF4H FP inh, APOBEC3A inh)
O=C(c1cc([N+](=O)[O-])ccc1N1CCOCC1)N1CCCCC1	none
COc1ccc(NS(=O)(=O)c2cccc(NC(=O)CCC(=O)c3ccc(Cl)cc3)c2)cc1	eIF4H FP inh active
Cc1cccc2cc3c(N)c(C#N)sc3nc12	PHOSPHO1 inh 63.7
CCc1noc(C)c1C(=O)N1CC(C)SC1=Nc1ccc(Cl)cc1 (centres undefined)	none (no result: PABP FP inh, PHOSPHO1 inh, eIF4H FP inh)
O=S(=O)(NC(=S)NC1CCCCC1)c1ccccc1	PABP1 MLLE inh 37
C=C(C)COc1ccc2c(C)c(CC(=O)N3C[C@H]4C[C@@H](C3)c3cccc(=O)n3C4)c(=O)oc2c1C	none
Cc1noc(C)c1-c1csc(N2CCC(C(N)=O)CC2)n1	PABP1 MLLE inh 40 (no result: PABP FP inh, PHOSPHO1 inh, eIF4H FP inh)
CCC(=O)N1CCN(c2ccc(NC(=S)NC(=O)c3cccc([N+](=O)[O-])c3)cc2)CC1	PABP1 MLLE inh 42.7
O=[N+]([O-])c1ccc(Cl)c(-c2ccc(/C=N/c3c(-c4ccco4)nc4ccccn34)o2)c1	PABP FP inh active, eIF4H FP inh inconclusive
Cc1ccc(-n2c(C(C)n3nc(C)c([N+](=O)[O-])c3C)n[nH]c2=S)cc1 (centres undefined)	eIF4H FP inh active
N#Cc1cccc(NC(=O)Cc2ccccc2)c1	PHOSPHO1 inh 62
Cc1ccc(Cc2c(-c3ccc(C#N)cc3)nc3ccc(Cl)cn23)cc1	none (no result: PABP FP inh, A3G deaminase, PHOSPHO1 inh, eIF4H FP inh, APOBEC3A inh)
Cc1onc(-c2ccccc2Cl)c1C(=O)OCC(=O)Nc1cccc(S(=O)(=O)N2CCOCC2)c1	none
O=C(NN1CCOCC1)c1cccc(COc2cccc(Br)c2)c1	none
COc1ccc(Nc2nnc(-c3ccc(N4CCOCC4)c([N+](=O)[O-])c3)c3ccccc23)cc1	none (no result: A3G deaminase, APOBEC3A inh)
Cc1nn(CCc2nc(-c3ccco3)cs2)c2[nH]c(=O)cc(C(F)(F)F)c12	PABP FP inh active, PHOSPHO1 inh 77.4, eIF4H FP inh 45.4
COc1ccc(C(=S)NC2CCCCC2)cc1	PHOSPHO1 inh 88
CCOC(=O)C1(C)CCCN1C(=O)c1ccc(N(C)C)cc1 (centres undefined)	none (no result: PABP FP inh, A3G deaminase, PHOSPHO1 inh, eIF4H FP inh, APOBEC3A inh)
CCOc1cc(CNCCCN2CCOCC2)cc(Br)c1OCC(=O)Nc1cccc(C(F)(F)F)c1	none
Cc1nc(SCC(=O)c2ccc(F)c(F)c2)[nH]c(=O)c1Oc1ccc(Cl)cc1	none
CN(C)CCSc1nc2cc(S(=O)(=O)N3CCCCC3)ccc2o1	none (no result: PABP FP inh, PHOSPHO1 inh, eIF4H FP inh)
S=c1[nH]ncn1/N=C/c1cccc(Oc2ccccc2)c1	PHOSPHO1 inh 97
CCOc1ccc(N=C/C=C/c2ccccc2)c(O)c1	PABP FP inh active, eIF4H FP inh inconclusive
CCC(C)Nc1nnnc2c1sc1nc3c(cc12)COC(C)(C)C3 (centres undefined)	eIF4H FP inh 85.3
CC(C)=CCCC(C)CN1CCC(n2nccc2NC(=O)c2cccnc2)CC1 (centres undefined)	none
O=C(CSc1nc2ccccc2n1CC(=O)N1CCCCC1)N1CCCCC1	none
CCn1c(CSc2nc3ccccc3s2)nc2ccccc21	none
CC(OC(=O)c1ccc2c(=O)n3c(nc2c1)CCC3)C(N)=O (centres undefined)	PABP FP inh active, eIF4H FP inh 4.5
Cc1c(C(=O)O)sc2nc(SCC(=O)Nc3ccc(S(=O)(=O)NCCCC(=O)O)cc3)[nH]c(=O)c12	eIF4H FP inh 1.1
CN1/C(=C/C=C(/C#N)C(N)=O)C(C)(C)c2ccccc21	eIF4H FP inh 54.9
O=C(CSc1nc2ccccc2[nH]1)c1ccc(Cl)s1	PHOSPHO1 inh 102.7
CCn1cc(/C=C(\NC(=O)c2cc(OC)c(OC)c(OC)c2)C(=O)NCCCN2CCOCC2)c2ccccc21	PHOSPHO1 inh 65
